From PubChem BioAssay (Tox21)
Inconclusive results are not listed. Activity calls are given as the source filed them. Unless noted, the call rests on the fitted dose curve; in most records, active means well fitted curve in the direction sought with a large enough effect in the repeat runs; inconclusive means weak or mixed curves; inactive means no such curve, though single readings can be large; an effect the other way counts as inactive or inconclusive.

Experiments:
[1] = qHTS assay for small molecule agonists of the p53 signaling pathway (AID 651631; calls by dose curve; further: nearly all actives have a fitted effect of over 15% in size; further: potency means the concentration at half of the fitted maximal effect); conditions: HCT-116 p53RE-bla reporter, beta-lactamase FRET ratio, 16 h; series mostly up to 73.3 µM
In short: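 Beta-lactamase reporter activity under p53 response elements was quantified in HCT-116 cells by FRET fluorescence, following 16 h incubation with test compounds at 37 °C and 2 h substrate development at room temperature.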

[2] = qHTS assay for small molecules that induce genotoxicity in human embryonic kidney cells expressing luciferase-tagged ATAD5 - cell viability (AID 651634; calls by dose curve; further: nearly all actives have a fitted effect of over 25% in size; further: potency means the concentration at half of the fitted maximal effect); conditions: HEK293T ATAD5-luc cells viability, CellTiter-Fluor, 15.5 h; series mostly up to 83.3 µM
In short: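 HEK293T ATAD5-luc cells, 2,000/well; compound 15.5 hr, 37C/5% CO2; CellTiter-Fluor 30 min, 37C; fluorescence read.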

[3] = qHTS assay for small molecule disruptors of the mitochondrial membrane potential - cell viability (AID 720634; calls by dose curve;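 further: human HepG2 liver cancer cells; nearly all actives have a fitted effect of over 20% in size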); conditions: HepG2 viability, ATP luminescence (CellTiter-Glo), 1 h; series mostly up to 83.2 µM
In short: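 Luminescence from CellTiter-Glo (ATP content) gave viability in HepG2 cells, read in the same wells as the MMP dye assay after 1 hr compound exposure at 37 C.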

[4] = qHTS assay for small molecule disruptors of the mitochondrial membrane potential (AID 720635); conditions: HepG2 mitochondrial membrane potential, Mito-MPS dye ratio; series mostly up to 83.2 µM; further: potency means the concentration at half of the fitted maximal effect
In short: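 HepG2 cells exposed to compound 1 hr at 37C, then Mito-MPS dye 30 min. Ratio read of aggregate (540/590 nm) versus monomer (490/535 nm) fluorescence.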

[5] = qHTS assay to test for compound auto fluorescence at 590 nm (red) in HepG2 cells (AID 720674); conditions: HepG2 autofluorescence, red 540/590 nm, 1 h; series mostly up to 91.3 µM
In short: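 Seeding: 2,000 HepG2 cells/well, MEM/10% FBS, overnight 37 C. Dosing: compound vs DMSO. Incubation: 1 hr, 37 C, 5% CO2. Read: fluorescence 540 ex/590 em, Rose Bengal sodium as red reference.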

[6] = qHTS assay to test for compound auto fluorescence at 535 nm (green) in HepG2 cells (AID 720675); conditions: green autofluorescence 485/535 nm, 1 h; series mostly up to 91.3 µM
[7] = qHTS assay to test for compound auto fluorescence at 460 nm (blue) in HEK293 cells (AID 720678); conditions: blue autofluorescence 405/460 nm; series mostly up to 91.3 µM
In short: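 Intrinsic compound fluorescence is recorded in live HEK293 cultures after overnight incubation at 37C, 5% CO2, using excitation 405 nm and emission 460 nm. Values are referenced to triamterene.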

[8] = qHTS assay to test for compound auto fluorescence at 590 nm (red) in HEK293 cells (AID 720679); conditions: red autofluorescence 540/590 nm; series mostly up to 91.3 µM
In short: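 Red autofluorescence, HEK293 cells: 2,000 cells/well; attach 4-5 hr 37C; add 23 nL cpd or DMSO; incubate o/n 37C 5% CO2; read Ex540/Em590; Rose Bengal sodium reference.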

[9] = qHTS assay to test for compound auto fluorescence at 535 nm (green) in HEK293 cells (AID 720680); conditions: green autofluorescence 485/535 nm; series mostly up to 91.3 µM
[10] = qHTS assay to test for compound auto fluorescence at 460 nm (blue) in HEK293 cell free culture (AID 720681); conditions: cell-free medium, autofluorescence 405/460 nm (blue); series mostly up to 91.3 µM
In short: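 Compounds were added to cell-free DMEM with 10% FBS and fluorescence read directly. The blue channel used 405 nm excitation and 460 nm emission, with triamterene as the reference fluorophore.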

[11] = qHTS assay to test for compound auto fluorescence at 535 nm (green) in HEK293 cell free culture (AID 720682); conditions: cell-free medium, green autofluorescence 485/535 nm, hits give high values; series mostly up to 91.3 µM
In short: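 Each library compound, or DMSO control, is added by pintool to medium alone, comprising DMEM and 10% FBS. Emission at 535 nm following 485 nm excitation is quantified against fluorescein.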

[12] = qHTS assay to test for compound auto fluorescence at 590 nm (red) in HEK293 cell free culture (AID 720683); conditions: cell-free medium autofluorescence, Ex540/Em590 red; series mostly up to 91.3 µM
In short: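 Cell-free wells of DMEM with 10% FBS received compound, and intrinsic fluorescence was read at excitation/emission 540/590 nm. Values expressed as equivalence to Rose Bengal sodium.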

[13] = qHTS assay to test for compound auto fluorescence at 460 nm (blue) in HepG2 cell free culture (AID 720685); conditions: Cell-free culture medium, blue autofluorescence 405/460 nm; series mostly up to 91.3 µM
In short: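 Cell-free plates of MEM plus 10% FBS received 23 nL compound or DMSO vehicle; blue-channel (405/460 nm) intensity scored against triamterene as reference fluorophore.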

[14] = qHTS assay to test for compound auto fluorescence at 535 nm (green) in HepG2 cell free culture (AID 720686); conditions: Cell-free medium, green autofluorescence 485/535 nm; series mostly up to 91.3 µM
[15] = qHTS assay to test for compound auto fluorescence at 460 nm (blue) in HepG2 cells (AID 720687); conditions: autofluorescence 405/460 nm, 1 h; series mostly up to 91.3 µM
In short: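 HepG2 cells in MEM with 10% FBS, attached overnight at 37 C, were exposed to compound or DMSO for 1 hr at 37 C, 5% CO2. Blue fluorescence was read at 405/460 nm, with triamterene as reference fluorophore.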

[16] = molecular target: Glucocorticoid receptor (Homo sapiens) (UniProt P04150); assay: qHTS assay to identify small molecule agonists of the glucocorticoid receptor (GR) signaling pathway (AID 720691; active means well fitted activation curve with a large enough effect in the signal ratio in the repeat runs, not every such curve was filed as active; the % refers to the signal ratio); conditions: GR-bla HeLa, beta-lactamase reporter ratio, 18 h; series mostly up to 62.4 µM
In short: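 HeLa GR-bla reporter line; cells pre-incubated 4 h, compound in DMSO 18 h at 37 C; LiveBLAzer B/G FRET substrate 2 h RT; fluorescence intensity read-out.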

[17] = qHTS assay for small molecule agonists of the p53 signaling pathway - cell viability (AID 651633; calls by dose curve; further: nearly all actives have a fitted effect of over 30% in size); conditions: p53RE-bla HCT-116 viability, ATP luminescence, 16 h; series mostly up to 83.3 µM
In short: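 p53RE-bla cells were treated with compound for 16 hours at 37 C. Cytotoxicity was then measured as CellTiter-Glo luminescence after 30 min at room temperature.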

[18] = qHTS assay to test for compound auto fluorescence at 590 nm (red) in HepG2 cell free culture (AID 720684); conditions: cell-free medium autofluorescence, red 540/590 nm; series mostly up to 91.3 µM
In short: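 Rose Bengal sodium served as the reference for red signal. Test compounds were dispensed into serum-containing MEM (10% FBS) without cells, and plates were read at 540/590 nm.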

[19] = molecular target: Glucocorticoid receptor (Homo sapiens) (UniProt P04150); assay: qHTS assay to identify small molecule antagonists of the glucocorticoid receptor (GR) signaling pathway (AID 720692; active means well fitted inhibition curve with a large enough effect in the signal ratio in the repeat runs, not every such curve was filed as active; the % refers to the signal ratio; further: potency means the concentration at half of the fitted maximal effect); conditions: GR-bla HeLa, beta-lactamase FRET ratio, dexamethasone-stimulated, 18 h; series mostly up to 58.5 µM
In short: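 Read-out: beta-lactamase FRET substrate fluorescence, 2 h at room temperature, in HeLa cells stably carrying a GRE-driven bla reporter. Compounds were co-incubated with 5 nM dexamethasone agonist (final) for 18 h at 37 C.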

[20] = qHTS assay for small molecules that induce genotoxicity in human embryonic kidney cells expressing luciferase-tagged ATAD5 (AID 651632); conditions: HEK293T ATAD5-luciferase induction, 16 h; series mostly up to 83.3 µM; further: nearly all actives have a fitted effect of over 15% in size
In short: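 Luminescence read-out: after 16 hr compound exposure at 37C, ATAD5-luciferase HEK293T cells received Amplite, 30 min RT, then CCD imaging. A rise in signal marks genotoxic stress.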

Measured: Potency

Glucocorticoid receptor (Homo sapiens), sequence (P04150 whole entry, looked up): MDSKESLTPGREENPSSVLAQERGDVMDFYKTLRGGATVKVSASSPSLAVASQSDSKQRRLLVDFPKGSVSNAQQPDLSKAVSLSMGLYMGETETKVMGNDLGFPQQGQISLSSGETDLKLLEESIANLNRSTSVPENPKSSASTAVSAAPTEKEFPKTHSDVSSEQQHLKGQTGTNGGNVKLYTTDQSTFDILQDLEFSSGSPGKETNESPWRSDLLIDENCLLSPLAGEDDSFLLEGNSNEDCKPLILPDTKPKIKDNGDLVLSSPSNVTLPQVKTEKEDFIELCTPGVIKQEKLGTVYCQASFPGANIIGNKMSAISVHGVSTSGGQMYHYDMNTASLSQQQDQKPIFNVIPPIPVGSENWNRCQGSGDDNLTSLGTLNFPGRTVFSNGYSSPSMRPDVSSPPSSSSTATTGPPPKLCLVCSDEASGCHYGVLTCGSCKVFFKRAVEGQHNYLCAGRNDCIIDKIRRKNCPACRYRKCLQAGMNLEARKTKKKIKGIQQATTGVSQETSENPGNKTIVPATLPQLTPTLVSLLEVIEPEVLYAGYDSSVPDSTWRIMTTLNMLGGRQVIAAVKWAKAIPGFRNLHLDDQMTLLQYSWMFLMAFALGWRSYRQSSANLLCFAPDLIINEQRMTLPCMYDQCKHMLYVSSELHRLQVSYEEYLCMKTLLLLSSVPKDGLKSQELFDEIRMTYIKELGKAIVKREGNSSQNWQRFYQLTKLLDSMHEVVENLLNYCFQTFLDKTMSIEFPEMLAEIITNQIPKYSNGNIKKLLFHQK

CCCCN(N=O)C(=N)N[N+](=O)[O-]
active: [1] 62.4 µM
not listed: [17] | [18] | [19] | [20]
inactive: all other assays above

S=C=NCc1ccccc1
active: [1] 69.3 µM | [4] 55 µM
not listed: [2] | [8] | [14] | [20]
inactive: all other assays above

II
active: [4] 19.3 µM
not listed: [20]
inactive: all other assays above

CCC(Br)(CC)C(=O)NC(N)=O
not listed: [16] | [19] | [20]
inactive: all other assays above

CC(C)=CCOc1c2occc2cc2ccc(=O)oc12
not listed: [5] | [16] | [19] | [20]
inactive: all other assays above

COC(N)=O
not listed: [8] | [20]
inactive: all other assays above

Brc1ccccc1
not listed: [6] | [20]
inactive: all other assays above

NC(=O)CI
not listed: [1] | [4] | [6] | [14] | [16] | [17] | [19]
inactive: all other assays above

O=C1CN=C(c2ccccc2)c2cc(Cl)ccc2N1CC1CC1
active: [4] 51 µM | [19] 45.8 µM
not listed: [1] | [5] | [17]
inactive: all other assays above

OCCCBr
not listed: [1] | [4] | [8] | [14] | [17]
inactive: all other assays above

C/C(=C\c1ccccc1)[N+](=O)[O-]
active: [2] 24.3 µM | [4] 30.6 µM
not listed: [1] | [5] | [16] | [17] | [18] | [19]
inactive: all other assays above

[CH3][Sn]([CH3])([Cl])[Cl]
not listed: [1] | [5] | [16] | [17] | [18] | [19]
inactive: all other assays above

O=Cc1ccc(Cl)cc1Cl
not listed: [1] | [4] | [6] | [17] | [19]
inactive: all other assays above

C[C@@H]1CC[C@H]2[C@@H](C)C(=O)O[C@@H]3O[C@@]4(C)CC[C@@H]1[C@]32OO4
active: [2] 1.06 µM
not listed: [1] | [14] | [16] | [17] | [18]
inactive: all other assays above

OC(c1ccc(Cl)cc1)(c1ccc(Cl)cc1)c1cccnc1
active: [4] 54.5 µM | [19] 49 µM
not listed: [1] | [5] | [6] | [14] | [16] | [17]
inactive: all other assays above

COP(=O)(OC)O/C(=C/Cl)c1cc(Cl)c(Cl)cc1Cl
not listed: [1] | [4] | [8] | [16] | [17] | [19]
inactive: all other assays above

O=C(O)C(F)(F)C(F)(F)C(F)(F)C(F)(F)C(F)(F)C(F)(F)C(F)(F)C(F)(F)C(F)(F)F
not listed: [1] | [4] | [16] | [17]
inactive: all other assays above

C/C=C/C=O
not listed: [1] | [3] | [4] | [5] | [6]
inactive: all other assays above

C=CC(=O)OCC(C)O (configuration not stated)
not listed: [1] | [16] | [17] | [19]
inactive: all other assays above

COCCOCCO
not listed: [1] | [4] | [5] | [6] | [16] | [17] | [18] | [19]
inactive: all other assays above

CC(C)(C)c1cc([N+](=O)[O-])cc([N+](=O)[O-])c1O
active: [2] 6.09 µM | [4] 0.484 µM
not listed: [1] | [3] | [17] | [19]
inactive: all other assays above

O=[N+]([O-])C(Br)(CO)CO
not listed: [1] | [16] | [17] | [19]
inactive: all other assays above

O=[N+]([O-])c1cc(C(F)(F)F)cc([N+](=O)[O-])c1Cl
not listed: [1] | [2] | [3] | [4] | [6] | [18]
inactive: all other assays above

CC(C)N(C(=O)COc1nnc(C(F)(F)F)s1)c1ccc(F)cc1
active: [19] 49 µM
not listed: [1] | [3] | [4] | [5]
inactive: all other assays above
